The text below walks through data of PubChem BioAssay (NCATS).

Records with an inconclusive call do not appear. Activity calls are given as the source filed them. Unless noted, calls come from the whole dose curve.

Test [1] in a line: Primary qHTS to identify inhibitors of SARS-CoV-2 cell entry (AID 1645846). Note: nearly all actives have a fitted effect of over 45% in size. In a few lines: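 HEK293 cells stably expressing human ACE2, pre-treated 1 h with compound, then infected with MLV particles pseudotyped with Wuhan-Hu-1 spike (C-terminal 19-aa truncation). Luciferase luminescence after 48 h at 37 °C, normalised to spike PP and bald PP.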
A general note: In qHTS, concentration-response curves come from the screen itself.

A short description of test [2]: VSVG counterscreen qHTS to identify inhibitors of SARS-CoV-2 cell entry (AID 1645847). Note: potency is the fitted concentration of half-maximal effect; nearly all actives have a fitted effect of over 65% in size. Summed up: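 HEK293-ACE2 cells (Expi293F, human ACE2) pretreated 1 h with compound, then infected with MLV-based VSV-G pseudotyped particles for 48 h at 37 C; luciferase luminescence normalized to VSV-G PP and bald PP wells.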
A general note: Counterscreens check selectivity or assay interference.

The target in the next test is Papain (Carica papaya) (UniProt P00784). As to the kind of experiment: Primary qHTS assay for inhibitors of the protease papain (AID 1645873; active = well fitted curve in the direction sought with a large enough effect; an effect the other way counts as inactive or inconclusive;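 note: papain turnover of Z-FR-AMC read as the AMC fluorescence gain over 10 min; % is set by controls: 0 for no effect and ±100 for the full control effect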).
Test [3] can be described thus: Primary qHTS for inhibitors of nuclear receptor binding SET domain protein 2 (NSD2) in an isogenic RCH-ACV NSD2 p.E1099K mutant (9B) (AID 1645876; active = well fitted curve in the direction sought with a large enough effect; an effect the other way counts as inactive or inconclusive; note: nearly all actives have a fitted effect of over 70% in size).
Test [4] in a line: Primary qHTS for inhibitors of nuclear receptor binding SET domain protein 2 (NSD2) in an RCH-ACV wild type WT cells (2C) (AID 1645877; active = well fitted curve in the direction sought with a large enough effect; an effect the other way counts as inactive or inconclusive; note: nearly all actives have a fitted effect of over 70% in size).
[5] abbreviates: activity change, negative = inhibition: at 57.1 µM (top of the series) unless noted.

Sequence of Papain (Carica papaya) (P00784 whole entry, looked up, the tested form may be a part): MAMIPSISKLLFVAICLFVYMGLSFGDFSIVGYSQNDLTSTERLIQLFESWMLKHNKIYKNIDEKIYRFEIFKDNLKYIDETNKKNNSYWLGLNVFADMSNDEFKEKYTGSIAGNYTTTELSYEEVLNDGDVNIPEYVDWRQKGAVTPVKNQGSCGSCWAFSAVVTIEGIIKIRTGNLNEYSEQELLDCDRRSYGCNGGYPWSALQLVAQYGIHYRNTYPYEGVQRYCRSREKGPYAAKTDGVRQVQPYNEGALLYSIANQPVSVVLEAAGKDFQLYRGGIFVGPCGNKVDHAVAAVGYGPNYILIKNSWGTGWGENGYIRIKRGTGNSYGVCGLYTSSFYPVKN

With `NCCS(=O)(=O)O`, in test [1] (setting [5]), the Potency result is “inactive” and the activity change, negative = inhibition was -2.14%.

Consider `C[C@]12C=CC(=O)C=C1CC[C@@H]1[C@@H]2[C@@H](O)C[C@@]2(C)[C@H]1CC[C@]2(O)C(=O)CO`, for which, in test [1] (setting [5]), the Potency result is “inactive” and the activity change, negative = inhibition is -3.66%. Moreover, in test [2], the Potency was 13.6 µM (active).

Take `CN1C(C(=O)Nc2ccccn2)=C(O)c2ccccc2S1(=O)=O`: in test [1] (setting [5]), the Potency result is “inactive” and the activity change, negative = inhibition was -89.8%. Further, the Potency in test [2] was 21.5 µM (active).

Take `O=C(O)c1cccnc1`: in test [1] (setting [5]), the Potency entry was “inactive” and the activity change, negative = inhibition was -20.2% [at 114 µM].

On to `COCCCN1CCC(NC(=O)c2cc(Cl)c(N)c3c2OCC3)CC1`, for which, in test [1] (setting [5]), the Potency result is “inactive” and the activity change, negative = inhibition was -5.91%.

Take `CC[C@H](C)C(=O)O[C@H]1C[C@H](O)C=C2C=C[C@H](C)[C@H](CC[C@@H](O)C[C@@H](O)CC(=O)O)[C@H]21`: in test [1] (setting [5]), the Potency entry is “inactive” and the activity change, negative = inhibition was -12.2%.

In the case of `C[C@]12C=CC(=O)C=C1CC[C@@H]1[C@@H]2C(=O)C[C@@]2(C)[C@H]1CC[C@]2(O)C(=O)CO`, in test [1] (setting [5]), the Potency entry was “inactive” and the activity change, negative = inhibition is -11.4%.

Take `CCOC(=O)C1=C[C@@H](OC(CC)CC)[C@H](NC(C)=O)[C@@H](N)C1`: in test [1] (setting [5]), the Potency result is “inactive” and the activity change, negative = inhibition is -2%.

Turning to `CC(=O)NCCCS(=O)(=O)O`, the activity change, negative = inhibition was 1.79% in test [1] (SARS-CoV-2 pseudovirus cell entry assay, luminescence, at 27.1 µM (top of the series)) and -6.89% in test [1] (SARS-CoV-2 pseudovirus cell entry assay, luminescence, at 57.1 µM (top of the series)).

Turning to `CCCCCN(C)CCC(O)(P(=O)(O)O)P(=O)(O)O`, the activity change, negative = inhibition in test [1] (SARS-CoV-2 pseudovirus cell entry assay, luminescence, at 5.25 µM (top of the series)) was -11.4%; in test [1] (SARS-CoV-2 pseudovirus cell entry assay, luminescence, at 11.3 µM (top of the series)) it was -30.6%. Moreover, in the test with Papain (Carica papaya), the outcome was inactive.

As for `CNNCc1ccc(C(=O)NC(C)C)cc1`, in test [1] (setting [5]), the Potency entry was “inactive” and the activity change, negative = inhibition worked out at 3.71%.

`O=C(O)c1cc(=O)[nH]c(=O)[nH]1`: in test [1] (setting [5]), the Potency entry was “inactive” and the activity change, negative = inhibition is -5.5%.

For the molecule `CC(NC(C)(C)C)C(=O)c1cccc(Cl)c1` (stereo unspecified), the Potency entry in test [1] (setting [5]), in test [3] and in test [4] was “inactive” each time. The activity change, negative = inhibition in test [1] (setting [5]) is -12.4%. Besides, in the test with Papain (Carica papaya), the molecule was classed as inactive.

In the case of `CCC1(C)CC(=O)NC1=O` (stereo unspecified), in test [1] (setting [5]), the Potency entry is “inactive” and the activity change, negative = inhibition is -9.22% [at 114 µM].

Take `COc1ccc(C(=O)CC(=O)c2ccc(C(C)(C)C)cc2)cc1`: in test [1] (setting [5]), the Potency result was “inactive” and the activity change, negative = inhibition was -3.57%.

Take `COP(=S)(OC)Oc1ccc(S(=O)(=O)N(C)C)cc1`: the Potency entry in test [1] (setting [5]) and in test [3] was “inactive” in each case.

As to `O=C(Nc1ccc(Br)cc1)c1cc(Br)cc(Br)c1O`, the Potency entry in test [1] (setting [5]), in test [3] and in test [4] was “inactive” in each case.
